Source: PubChem BioAssay (EPA / NIEHS)
“And” between values parts separate entries of the source, which are not always exact repeats. Identical values can stand only once. Where a structure was tested more than once in an assay, its records may differ in their call. The source made the active and inactive calls. The calls were made as follows: active = hit-call score of the fitted dose curve at least 0.9, where 1 is the maximum; inactive = score below 0.9.

Experiment: ATG_AP_2_CIS: Attagene CIS-FACTORIAL HepG2 Assay for human Activator Protein 2 (AP-2) (AID 2282932)
Conditions: HepG2 AP-2 cis-reporter, Attagene transcription factor profiling; AC50: actives raise or lower the signal unless noted; outcome: actives raise or lower the signal unless noted
Protocol: ATG_CIS is a cell-based, multiplexed-readout assay that uses HepG2, a human liver cell line, with measurements taken at 24 hours after chemical dosing in a 24-well plate.ATG_AP_2_CIS is one of 52 assay component(s) measured or calculated from the ATG_CIS assay. It is designed to make measurements of mRNA induction, a form of inducible reporter, as detected with fluorescence intensity signals by Reverse transcription polymerase chain reaction (RT-PCR) and Capillary electrophoresis technology.Data from the assay component ATG_AP_2_CIS was analyzed into 1 assay endpoint. This assay endpoint, ATG_AP_2_CIS, was analyzed with bidirectional fitting relative to DMSO as the negative control and baseline of activity. Using a type of inducible reporter, measures of mRNA for gain or loss-of-signal activity can be used to understand the reporter gene at the transcription factor-level as they relate to the gene TFAP2A and TFAP2B and TFAP2D. Furthermore, this assay endpoint can be referred to as a primary readout, because this assay has produced multiple assay endpoints where this one serves a reporter gene function. To generalize the intended target to other relatable targets, this assay endpoint is annotated to the dna binding intended target family, where the subfamily is basic helix-turn-helix leucine zipper.
Human liver HepG2 cells are transiently transfected with multiple reporter transcription units (MRTUs) in 6-well plates using FuGene 6 reagent (Roche; 3 ml FuGene/1 mg DNA). The MRTU constructs are regulated by a cis-regulating element (promoter). […] A major difference between the CIS and TRANS system is that in CIS activities of endogenous TFs are measured, whereas the TRANS assay evaluates changes in activities of exogenous, chimeric NR-Gal4 proteins. […] At the end of 24 hour incubation, total RNA was isolated using TriZol reagent (Invitrogen). The isolated RNA is then reverse-transcribed using oligo(dT) primer and Mo-MLV reverse transcriptase (Invitrogen) with DNAse I (Ambion) treatment for 30 min. The one-tenth of the produced cDNA was amplified by PCR using Taq DNA polymerase (Invitrogen) and two reporter sequence-specific primers. The PCR products were fluorescently labeled by primer extension with 6-arboxyfluorescein (6-FAM) 5'-labeled reporter sequence-specific primer (2 min at 95 C, 20 s at 68 C and 10 min at 72 C) and these products were digested with 5U of HpaI (New England Biolabs) for 2h at 37 C. The fragments were purified using Qiaquick PCR columns (Qiagen), analyzed on an ABI 3130xL genetic analyzer (Applied Biosystems) with peak positions identified by using a set of X-rhodamine (ROX)-labeled MapMarker1000 molecular weight standards (BioVentures). The raw capillary electrophoresis data was processed using Attagraph software (Attagene).
With `C=COC(=O)C(C)(C)CCCCCC` the outcome was “inactive”.
In the case of `CN(C)c1ccc(C(=C2C=CC(=[N+](C)C)C=C2)c2ccccc2)cc1`, the outcome is reported as “inactive” and the AC50 is reported as 2.72 µM (active).
For `CCCCCCCCCCCC[N+](C)(C)Cc1ccccc1`, the outcome was “inactive” and the AC50 was 15.7 µM (active).
In the case of `CCCCCC(C)OC(=O)COc1ccc(Cl)c2cccnc12` (stereo not given), the outcome is reported as “inactive”.
In the case of `Cc1ccccc1C(OCCN(C)C)c1ccccc1` (stereo not given), the outcome is reported as “inactive”.
For `Oc1c(Cl)cc(Cl)cc1Sc1cc(Cl)cc(Cl)c1O`, the outcome was “inactive”.
With `c1cnc2c(c1)ccc1cccnc12` the outcome was “inactive” and the AC50 was 5.84 µM (active).
For `COC(=O)CC(C(C)=O)C(=O)OC` (stereo not given), the outcome was “inactive”.
With `CCCCCc1ccc(O)cc1` the outcome was “inactive”.
In the case of `O=C1OC2(c3ccccc31)c1cc(I)c(O)c(I)c1Oc1c2cc(I)c(O)c1I`, the outcome is reported as “inactive”.
With `COCC1CCC(CO)CC1` (stereo not given) the outcome was “inactive”.
For `O=C(F)C(F)(F)C(F)(F)C(F)(F)C(F)F`, the outcome was “inactive”.
For `O=C1C=CC(=O)N1c1cccc(N2C(=O)C=CC2=O)c1`, the outcome was “inactive”.
In the case of `CCc1cccc(CC)c1NC(=O)C(=O)O`, the outcome is reported as “inactive”.
For `O=S(=O)(O)C(F)(F)C(F)(F)C(F)(F)C(F)(F)C(F)(F)C(F)(F)C(F)(F)C(F)(F)C(F)(F)C(F)(F)F`, the outcome was “inactive”.
With `FC(F)(F)C1(F)C(F)(F)C(F)(F)C(F)(F)C(F)(C(F)(F)F)C1(F)F` (stereo not given) the outcome was “inactive”.
For `C[N+](C)(CCCNS(=O)(=O)CCC(F)(F)C(F)(F)C(F)(F)C(F)(F)C(F)(F)C(F)(F)F)CC(=O)[O-]`, the outcome was “inactive”.
For `C[C@]12CC[C@@H]3c4ccc(O)cc4CC[C@H]3[C@@H]1C[C@@H](O)[C@@H]2O`, the AC50 was 24.9 µM (active) and the outcome was “inactive”.
For `O=C1c2ccccc2C(=O)c2c(O)c(O)cc(O)c21`, the outcome was “inactive”.
With `CCCCCCCCCCCCOC(=O)c1cc(O)c(O)c(O)c1` the outcome was “inactive”.
In the case of `C=C(c1ccc(C(=O)O)cc1)c1cc2c(cc1C)C(C)(C)CCC2(C)C`, the AC50 is reported as 18.3 µM (active) and 34.7 µM (active).
With `CCc1ccccc1O` the outcome was “inactive”.
In the case of `O=C(CC(=O)C(F)(F)C(F)(F)C(F)(F)F)c1cccs1`, the outcome is reported as “inactive [setting not given]”.
For `C/C=C/C(=O)C1=C(C)CCCC1(C)C`, the outcome was “inactive”.
With `NCc1cccc(CN)c1` the outcome was “inactive”.
For `O=C1OC(=O)C(F)(F)C1(F)F`, the outcome was “inactive”.
In the case of `Cc1cccc2c1ccc1ccccc12`, the outcome is reported as “inactive”.
In the case of `CCCCCCCCCCCC(=O)O`, the outcome is reported as “inactive”.
With `O=C(O)C(=O)O` the outcome was “inactive”.
With `O=C(O)c1cccc(C(=O)O)n1` the outcome was “inactive”.
For `O=C(O)CCC(F)(F)C(F)(F)C(F)(F)C(F)(F)C(F)(F)F`, the outcome was “inactive”.
For `CC1CCC(C(=O)O)CC1` (stereo not given), the outcome was “inactive”.
With `Oc1cccc2c(O)cccc12` the outcome was “inactive”.
In the case of `Cc1[nH]nc2c1N=C(c1ccccc1Cl)c1cc([N+](=O)[O-])ccc1N2`, the AC50 is reported as 3.12 µM (active).
With `CCOC(=O)CN[C@@H](C(=O)N1CC[C@H]1C(=O)NCc1ccc(/C(N)=N/O)cc1)C1CCCCC1` the outcome was “inactive”.
In the case of `OCC(CO)(CBr)CBr`, the outcome is reported as “inactive”.
